Source: PubChem BioAssay AID2551 (National Center for Advancing Translational Sciences (NCATS), 2010)
Hit rate of the full screen: of about 310,000 compounds, about 17,000 (5.5%) were called active. Not shown: some 11% with an inconclusive outcome. The list comes from a sample in which actives are over-represented; it also holds similar structures and randomly drawn compounds. Values without a mark were called inactive. Calls follow the shape of the dose curve; as a rule, active = well fitted inhibition curve with a large enough effect; inconclusive = small, poorly fitted or top-dose-only effect, or effect the other way; inactive = no such curve, though single readings can be large or run the other way.

Each molecule was assayed against Nuclear receptor ROR-gamma (Mus musculus) (UniProt P51450) (assay: qHTS for inhibitors of ROR gamma transcriptional activity). Details: Drosophila S2 Gal4-RORgamma UAS-luciferase reporter, 20 h; series mostly up to 53.6 µM; activity change, negative = inhibition: at the top concentration.
In short: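 Stable Schneider cell line, Gal4 DNA-binding domain fused to ROR gamma, UAS-luciferase. Cmpd 1 hr RT → CuSO4 700 uM final → 20 hr RT → luciferase reagent 10 min → luminescence.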
% is scaled to controls: 0 for no effect and ±100 for the full control effect; potency is read from the fitted curve at half-maximal effect.
Also: nearly all actives have a fitted effect of over 60% in size.

Chain of Nuclear receptor ROR-gamma (Mus musculus) (P51450 whole entry, looked up, the tested form may be a part): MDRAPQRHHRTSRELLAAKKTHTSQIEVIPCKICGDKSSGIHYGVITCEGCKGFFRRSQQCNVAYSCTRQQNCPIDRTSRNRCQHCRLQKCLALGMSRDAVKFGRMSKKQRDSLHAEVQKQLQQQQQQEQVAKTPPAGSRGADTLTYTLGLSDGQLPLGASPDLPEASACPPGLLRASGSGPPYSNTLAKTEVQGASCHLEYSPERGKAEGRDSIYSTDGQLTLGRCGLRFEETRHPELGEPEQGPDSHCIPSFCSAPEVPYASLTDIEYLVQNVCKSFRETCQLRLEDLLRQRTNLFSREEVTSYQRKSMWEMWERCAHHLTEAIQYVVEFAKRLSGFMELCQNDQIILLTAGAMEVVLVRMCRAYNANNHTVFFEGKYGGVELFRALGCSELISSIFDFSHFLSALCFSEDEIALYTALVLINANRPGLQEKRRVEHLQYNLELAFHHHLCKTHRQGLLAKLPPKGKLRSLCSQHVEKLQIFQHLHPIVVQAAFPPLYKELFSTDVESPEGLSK

Row | Compound | activity change, negative = inhibition | Potency
1 | COc1ccc(N(Cc2ccc(N(C)C)cc2)C(=O)c2ccc(S(C)(=O)=O)cc2)cc1 | 1.79% | –
2 | Cc1[nH]n(C(N)=S)c(=O)c1N=Nc1ccc(Cl)cc1Cl | – | 0.562 µM (active)
3 | COc1ccc(C(=O)NC2=NCCS2)c(OC)c1 | – | 11.2 µM (active)
4 | O=S(=O)(c1ccccc1)N(Cc1cccc(F)c1)c1ccccc1 | 2.19% | –
5 | COc1cc(/C=C2/C(=O)ON=C2C)ccc1OCc1cccc(F)c1 | -4.14% | –
6 | CCOC(=O)c1c(-c2ccccc2)oc2ccc(OCC(N)=O)cc12 | 61.5% | –
7 | Cc1cccc(NC(=S)NCCc2ccc(Cl)cc2)c1C | – | 5.62 µM (active)
8 | COc1ccc(/C=C/NC(=O)c2ccc(OC)cc2)cc1 | -26.7% [at 10 µM] | –
9 | Cc1ccc(C(=O)CCC(=O)N(C)CC(=O)Nc2c(Cl)cccc2Cl)cc1 | 9.26% | –
10 | CC(C)[C@H](NC(=O)N1CC(=O)Nc2ccccc21)C(=O)N[C@@H](Cc1c[nH]c2ccccc12)C(=O)O | 8.13% | –
11 | NS(=O)(=O)c1ccc(NC(=S)N2CCCC2)cc1 | -8.65% | –
12 | CC(C)c1ccc(/C=C/C(=O)NNC(=O)c2cccnc2)cc1 | -4.07% | –
13 | CC(C)[C@H](NC(=O)N1c2ccccc2NC(=O)[C@@H]1C(C)C)C(=O)N[C@H](C(=O)O)c1ccccc1 | -2.3% | –
14 | CCS(=O)(=O)N1Cc2ccccc2CC1C(=O)Nc1ccc(OC)cc1OC (configuration not stated) | 16% | –
15 | Cc1noc(C)c1C(=O)OCC(=O)/C=C1\N(C)c2ccccc2C1(C)C | 7.06% | –
16 | O=C(NCc1ccccn1)C1CCN(S(=O)(=O)c2ccc(Br)cc2)CC1 | -18.1% | –
17 | CCCCC1(C(=O)OCC)NC(c2ccc(O)cc2)C2C(=O)N(c3ccccc3)C(=O)C21 (configuration not stated) | -1.09% | –
18 | Cc1ccc(C)c(N2CCN(C(=O)CCCCCn3c(=S)[nH]c4ccc(N5CCOCC5)cc4c3=O)CC2)c1 | – | 10 µM (active)
19 | Oc1cccc(/C=N/Nc2ccc(Cl)nn2)c1O | – | 1.41 µM (active)
20 | Cc1ccc(NC(=O)c2cc(-c3ccccc3O)n[nH]2)cc1C | -21.9% | –
21 | O=c1cc(N2CCCCC2)c(-c2ccccc2)nn1Cc1cccc(F)c1 | -0.464% | –
22 | COc1cc(CN2CCC(n3nccc3NC(=O)CCCc3ccccc3)CC2)ccc1O | 24.6% | –

Row | Compound | activity change, negative = inhibition | Potency
23 | Cc1ccnc(NC(=O)c2ccoc2C)c1 | -20.2% | –
24 | Cc1c(NC(=O)Nc2cccc([N+](=O)[O-])c2)c(=O)n(-c2ccccc2)n1C | -4.92% | –
25 | C=CS(=O)c1sc(Cl)c(N2CCOCC2)c1[N+](=O)[O-] (configuration not stated) | – | 4.47 µM (active)
26 | CCOC(=O)c1ccc(NC(=O)C2CC(=O)Nc3nc4ccccc4n32)cc1 (configuration not stated) | 0.863% | –
27 | CNC(=S)N/N=C/c1ccc(OCc2ccccc2)c(Br)c1 | – | 1.26 µM (active)
28 | COc1ccc(C(=O)NC(=S)Nc2ccc(Cl)cn2)cc1OC | – | 7.94 µM (active)
29 | CCOc1ccccc1-c1cc(C(=O)N2CCOCC2)c2ccccc2n1 | 28.2% | –
30 | C/C(=N\O)C1(C)N(O)C(C)(C)C(c2ccc(Br)cc2)=[N+]1[O-] (configuration not stated) | 9.2% | –
31 | CCN(CC)S(=O)(=O)c1ccc(-c2cn3ccc(C)cc3n2)cc1 | 9.04% | –
32 | CCCCc1nc(SCC(=O)Nc2nnc(C(C)C)s2)n[nH]1 | -7.48% | –
33 | Cc1ccc(S(=O)(=O)N2CCN(C(=O)CSc3cc(C)ccc3C)CC2)c(C)c1 | – | 3.16 µM (active)
34 | O=C(CCCOc1ccc(Cl)cc1Cl)NNC(=O)C1CCC1 | 8.12% | –
35 | CC1CC(C)CN(S(=O)(=O)c2cccc3nonc23)C1 (configuration not stated) | -6.89% | –
36 | CCN(CC(=O)Nc1ccc2c(c1)OCO2)S(=O)(=O)c1ccccc1 | 4.13% | –
37 | O=C(NC1CCN(C(=S)Nc2ccc(Cl)cc2)CC1)C1CCCCC1 | -23.5% | –
38 | Cc1c(C)c(C)c(S(=O)(=O)N2CCC3(CC2)OCCO3)c(C)c1C | -34.3% | –
39 | O=C(NCc1ccccn1)c1cc(Br)ccc1Cl | -17% | –
40 | C=C(C)COc1ccc(-c2n[nH]c(C)c2-c2ccccc2)c(O)c1 | – | 7.08 µM (active)
41 | CCOc1cc(/C=C2\SC(N3CCCCC3)=NC2=O)ccc1O | 18.1% | –
42 | Cc1[nH]n(-c2cccc(Cl)c2)c(=O)c1-c1ccc(Cl)cc1 | -69.7% | –
43 | CCn1c(SCC(=O)Nc2ccc(C)cc2)nc2nc3c(cc2c1=O)CCCC3 | – | 10 µM (active)
44 | Cc1nc2ccc(C(=O)N(C)CC3CCCN(CCc4ccc(Cl)cc4)C3)cc2[nH]1 (configuration not stated) | -7.12% | –

Row | Compound | activity change, negative = inhibition | Potency
45 | COc1ccc(S(=O)(=O)n2cnc3ccccc32)c(C)c1 | 40% | –
46 | COc1ccc2c(c1)OC(O)(C(F)(F)C(F)F)CC2=O (configuration not stated) | – | 12.6 µM (active)
47 | N#Cc1cc([N+](=O)[O-])ccc1Oc1cccc(/C=N/NC(=O)c2ccc(Cl)cc2)c1 | 3.47% | –
48 | S=C1SCN(CCN2CCOCC2)CN1Cc1ccccc1 | -38.9% | –
49 | CCCCNC(=O)c1cn(CC)c2cc(N3CCN(C(=O)c4ccco4)CC3)c(F)cc2c1=O | 4.18% | –
50 | CS(=O)(=O)N1CCN=C1SCc1ccc(F)cc1 | -15% | –
51 | O=C(Nc1n[nH]c(C(F)(F)F)n1)c1cccs1 | -2.77% | –
52 | N#Cc1c(-c2ccccc2)cc(-c2ccccc2)nc1SCC(=O)O | 3.5% | –
53 | S=C(NCCc1ccccc1)Nc1ccccc1 | – | 3.16 µM (active)
54 | CCn1cc(S(=O)(=O)c2cccc(C)c2)c(=O)c2cc(F)c(N3CCN(C)CC3)cc21 | -6.95% | –
55 | Fc1ccc(COc2cccc(-c3n[nH]c(=S)o3)c2)cc1 | – | 11.2 µM (active)
56 | N=c1c2c(-c3ccccc3)c(-c3ccccc3)oc2ncn1Cc1ccco1 | 22.8% | –
57 | COc1cc(C(=O)NCc2nnc(SCC(=O)Nc3nc4ccc(C)cc4s3)o2)cc(OC)c1OC | – | 2.51 µM (active)
58 | COc1ccc(C)cc1NC(=O)CN(C)S(=O)(=O)c1ccc2c(c1)n(C)c(=O)c(=O)n2C | -2.02% | –
59 | COc1ccc(S(=O)(=O)NC(C)C(=O)NCc2ccncc2)cc1Cl (configuration not stated) | 3.71% | –
60 | COCc1ccc(CN2CCC(Oc3ccc(C(=O)NCc4ccccn4)cc3)CC2)o1 | -7.56% | –
61 | CCOC(=O)N1CCN(CCC(=O)Nc2ccccc2)CC1 | 4.5% | –
62 | COc1ccc(C(=O)NC2CC2)cc1OC1CCN(Cc2cnn(C)c2)CC1 | -7.77% | –
63 | COc1cccc(N(CC(=O)NC2CCCCCC2)S(=O)(=O)c2ccccc2)c1 | -18.8% | –
64 | COC(=O)c1ccccc1NC(=O)C1CCN(C(=O)N2CCOc3ccccc32)CC1 | -18.9% | –
65 | N#Cc1c(-c2ccccc2)nc(SCc2cccc(C(F)(F)F)c2)[nH]c1=O | -5.35% | –
66 | COc1ccc(-c2nnc3ccc(SCc4ccccc4)nn23)cc1 | 18.6% | –

Row | Compound | activity change, negative = inhibition | Potency
67 | Cc1c(C)c2ccc(OCC(=O)N3CCN(c4cccc(Cl)c4)CC3)cc2oc1=O | 0.847% | –
68 | Cc1nc2cc3c(cc2s1)OCO3 | 2.56% | –
69 | COc1cc(/C=N/NC(=O)c2ccc(N3CCCC3=O)cc2)ccc1O | 17% | –
70 | C#CCOc1ccc(/C=C2/C(=O)ON=C2C)cc1OCC | 19.7% | –
71 | CC(C)CC(=O)Nc1ccc(Cc2ccncc2)cc1 | 9.55% | –
72 | COc1ccc(-c2n[nH]c(C)c2-c2ccccc2OC)c(O)c1 | – | 8.91 µM (active)
73 | COC(=O)c1c(C)[nH]c(C(=O)/C=C/c2ccc(Cl)cc2)c1C | – | 0.282 µM (active)
74 | O=C(N/N=C/c1ccccn1)c1ccc(S(=O)(=O)N2CCCCCC2)cc1 | -13.7% | –
75 | CCC1Oc2ccccc2N(CC(=O)NCCCN2CCN(CC)CC2)C1=O (configuration not stated) | 1.84% | –
76 | O=C(CN1CCc2cc3c(cc2C1)OCCCO3)Nc1ccccc1 | -0.965% | –
77 | CCOC(=O)c1cccc(NC(=O)CN2C(=O)C3CC=CCC3C2=O)c1 (configuration not stated) | 4.38% | –
78 | O=C(N/C(=C/c1ccc(Cl)cc1)C(=O)N1CCCCC1)c1ccco1 | -18.8% | –
79 | C/C(=N\Nc1nncc2ccccc12)c1ccc(Cl)c([N+](=O)[O-])c1 | -15.3% | –
80 | NS(=O)(=O)c1ccc2nc(NC(=O)CS(=O)(=O)c3ccc(F)cc3)sc2c1 | 12.4% | –
81 | FC(F)(F)c1nnc2c3ccccc3c(Cl)nn12 | -22.3% | –
82 | O=C1NC(=O)C(c2ccc(Cl)cc2)N1 (configuration not stated) | 1.34% | –
83 | O=C(NCCCN1CCOCC1)c1cc(-c2cccc(O)c2)on1 | -16.9% | –
84 | CC1CCCCC1NC(=O)c1cn(C)c2ccc(S(=O)(=O)N3CCOCC3)cc2c1=O (configuration not stated) | 15.2% | –
85 | CCOc1ccc(-n2c(SCC(=O)Nc3ccc(OC)cc3)nc3sc4c(c3c2=O)CCN(C)C4)cc1 | 11.9% | –
86 | CN1CCC(OC(=O)COc2ccc(Cl)cc2Cl)CC1 | -3.03% | –
87 | COc1ccccc1CN1CCCC(N2CCN(c3ccc(F)cc3)CC2)C1 (configuration not stated) | -1.98% | –
88 | COc1ccc2[nH]c(C)c(CCN(Cc3cccs3)C(=S)Nc3ccccc3OC)c2c1 | 38.3% | –

Row | Compound | activity change, negative = inhibition | Potency
89 | COc1ccc(Cc2nc(-c3ccccn3)no2)cc1OC | -6.71% | –
90 | COC(=O)c1oc2ccc(Br)cc2c1NC(C)=O | -12.5% | –
91 | CCNC(=O)N1CCCC(C(=O)c2ccc(-c3ccccc3)cc2)C1 (configuration not stated) | 41.7% | –
92 | COc1ccccc1NC(=O)c1cc(N2C(=O)C3C4CCC(C4)C3C2=O)ccc1Cl (configuration not stated) | -0.842% | –
93 | CCc1ccc(CN(C)Cc2nc(Cc3ccccc3)no2)nc1 | – | 11.2 µM (active)
94 | CCOc1ccc(-n2c(SCC(N)=O)nnc2-c2ccco2)cc1 | 29.1% | –
95 | O=C(N/C(=C\c1ccc([N+](=O)[O-])cc1)C(=O)N1CCOCC1)c1cccc(Br)c1 | 18.2% | –
96 | CC(=O)c1cccc(NC(=O)c2cc(C)nn2-c2ccccc2)c1 | 4.29% | –
97 | O=C1CCCC2=C1C(c1ccccc1)n1c(s/c(=C/c3cccc(F)c3)c1=O)=N2 (configuration not stated) | 1.43% | –
98 | Cc1ccc(C(=O)NCCNC(=O)c2ccccc2)cc1 | -8.02% | –
99 | O=C(NCc1ccccn1)Nc1ccc(F)cc1 | 9% | –
100 | C/C(=N\NC(=O)CNc1cccc2ccccc12)c1ccc(Br)s1 | -40.1% | –
101 | CCOC(=O)CSc1nc2ccc(C)cc2n2cnnc12 | -16.2% | –
102 | COCCNc1nc(N)c([N+](=O)[O-])c(N2CCCCCC2)n1 | 21.8% | –
103 | CC(C)Oc1ccc(CCc2nnc(SCC(=O)O)n2-c2ccccc2)cc1 | 1.09% | –
104 | Cc1n[nH]c(=O)nc1N/N=C/c1cccs1 | – | 5.01 µM (active)
105 | Cc1cc2oc(=O)cc(CN(C)Cc3ccc(OC(F)F)cc3)c2cc1Cl | 146% | –
106 | CCCn1nc(NS(=O)(=O)c2ccc(F)cc2)c2cc3ccccc3nc21 | 5.21% | –
107 | COc1ccc(OCc2cc(C(=O)NCC3(C)COC3)no2)c(Cl)c1 | 44% | –
